Source: the OligoGym collection

Each sequence was assayed against TMCO6 (assay: pooled miR-30 sensor sort-seq; sequence = guide strand). Settings: shRNA.
Also: reference of the scale not given here.

In order of rising sensor-assay potency score (higher = more potent):
1. AACACGCTCATCTCTGAGCTGC  -0.789
2. TGCAACATTGCACAGAACTGTG  -0.739
3. TTTGTAGCATGTGCTGAGGGAG  -0.612
4. TTGCAACATTTGTAGCATGTGC  -0.588
5. TTTTCTGCAACATTGCACAGAA  0.104

Each sequence was assayed against TMED3 in the same assay as above. Settings: shRNA.

In order of rising sensor-assay potency score (higher = more potent):
1. ATCGTCTCGCCAACAGACCAGT  -1.25
2. TAGTTGTAAATGTCTTTTCAGC  -1.07
3. TTGTCCGGCAGCTCGAAGGTGA  -0.973
4. TATTAAGGTCTTCCGCTCGGGC  -0.618
5. ATAGCAGTCAACATCGTAGTGG  -0.497
6. TACTGCTTCTTCGTTTCTCTGT  -0.244
7. TACATAGCAGTCAACATCGTAG  -0.235
8. TAGCAGTCAACATCGTAGTGGC  -0.101
9. TTGAAAGTCAAAGTAGACGGTC  -0.0324
10. TTCAACAGTAGCACCTGACTGA  0.248
11. TACCACAGCAGCATCGTTCTGC  0.426
12. TTCGTTTCTCTGTAGATGGTGT  0.459

Each sequence was assayed against TMED9 in the same assay as above. Settings: shRNA.

In order of rising sensor-assay potency score (higher = more potent):
1. TTTCTGGATCTGCTCCACTTGT  -1.3
2. TTGTCATACAGCTGCGTCCGGT  -1.2
3. TGTCTTTAGCAGCAATTTCTGC  -1.06
4. ATGACCATGGTCTCGTCCGGGA  -0.96
5. TTGAGGTGCCGCATCTGCCAGA  -0.928
6. TTTAGCAGCAATTTCTGCATAG  -0.576
7. TCAGTAACTAAGACTCTGCAGG  -0.549
8. TATGACCATGGTCTCGTCCGGG  -0.321
9. TTCACCTCCACAAACATGCCAA  -0.184
10. TTGGAGTGAAGACAGATCTGGT  -0.176
11. TGGGAAGTGAAAGTGAACCTGC  0.118
12. TAACACTGTGATTCTGAGGTGC  0.27

These sequences were tested against TMEFF2 in the same assay as above. Settings: shRNA.

In order of falling sensor-assay potency score (higher = more potent):
1. TTAAGACATACTGAAATCGTAC  -0.191
2. TTTTTTCACAGTGTTGTCCAGT  -0.255
3. TAGATCTCTTGTCTTATTCTTT  -0.31
4. TAGCATTCTCTGCATAATCTGT  -0.543
5. TAGAATGCTCACACTTCCCATG  -0.607
6. TACAGGACCGGGAACAACGTAT  -0.637
7. TTGTCTGAACTGTAGTGCCCTG  -0.73
8. TTGTGTTATCTTGACATCGACC  -0.895
9. TATAGAACACTGTAGTCCTTTT  -0.956
10. TCAATATTACACACACACCAGA  -1.06
11. TAGAACACTGTAGTCCTTTTTT  -1.55
